Source: PubChem BioAssay
AID923: qHTS Assay for Allosteric/Competitive Inhibitors of Caspase-1: Spectroscopic Profiling in AFC Spectral Region; Potency, µM (series often up to 57.5 µM), for the others: top-dose fluorescence increase, hits mostly activators; 1.1% of 75,000 active; compound fluorescence, AFC spectral region (405/520 nm); AID 923, 2007; note: potency is the fitted concentration of half-maximal effect; 0% is about no effect
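Baseline compound fluorescence (AFC region, 405 nm ex/520 nm em) taken from the intercept of kinetic reads with 50 nM caspase-1 and 5 uM Ac-WEHD-AFC; normalized to an on-plate AFC standard curve; compounds titrated up to 57 uM.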
HSD17B inh: qHTS Assay for Inhibitors of HSD17B4, hydroxysteroid (17-beta) dehydrogenase 4; recombinant HSD17B10, NADH fluorescence kinetic; Potency, µM (series often up to 57.1 µM), inactives show at the top dose activity change, negative = inhibition, usual class: inhibitors; 7.6% of 75,000 active; AID 893, 2007;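 note: the protocol describes HADH2 (HSD17B10) and not the HSD17B4 of the title; potency is the fitted concentration of half-maximal effect; % is set by controls: 0 for no effect and ±100 for the full control effect; nearly all actives have a fitted effect of over 70% in size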
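Activity followed as NADH fluorescence increase (ex 360, em 450 nm) every 30 seconds for 4 min, using final 90 uM beta-hydroxybutyryl CoA and 1 mM NAD+. Recombinant His-tagged enzyme, 20 nM, pH 9.0 Tris buffer, 15 min compound preincubation.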
CRE-bla Fsk: Cell signaling CRE-BLA (Fsk stim); CHO CRE-bla reporter (cAMP response element driving beta-lactamase), forskolin EC10, beta-lactamase ratio; 2.5% of 71,000 active; Potency, µM (doses to about 38.2 µM), without a hit: top-dose activity change, negative = inhibition, actives largely listed as activators; active = well fitted activation curve with a large enough effect in the signal ratio, with a control signal flat, not every such curve was filed as active; inconclusive = small, poorly fitted or top-dose-only effect, or effect the other way, or a change in a side signal; the % refers to the signal ratio; note: potency is the fitted concentration of half-maximal effect; % of control where 0% means no effect
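Reporter-gene assay: CHO cells with beta-lactamase behind cAMP responsive elements, co-treated with compound and EC10 NKH 477 for 3 hours at 37 degrees Celsius. Activity came from the 460/530 nm CCF4 emission ratio.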
4-MU autofl: qHTS Assay for Spectroscopic Profiling in 4-MU Spectral Region. compound autofluorescence, 340/450 nm, 4-MU equivalents; active compounds read high. max dye-equivalent concentration, M. 11% of 59,000 active. AID 589, 2007; in the data active = max dye-equivalent concentration above about 10 nM; inconclusive = mostly about 1.1 nM to 9.6 nM
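Intrinsic fluorescence at 340/450 nm (ex/em) was read after 15 min at room temperature in pH 8.0, 100 mM Tris. Each compound concentration expressed as 4-MU-equivalent concentration from a six-point 4-MU standard series on each plate.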
HADH2 inh: qHTS Assay for Inhibitors of HADH2 (Hydroxyacyl-Coenzyme A Dehydrogenase, Type II). recombinant HADH2, NADH fluorescence, beta-hydroxybutyryl-CoA. Potency, µM (highest dose often 57.1 µM), for inactives: at the highest dose activity change, negative = inhibition, actives largely listed as inhibitors. 3.4% of 73,000 active; note: potency is the fitted concentration of half-maximal effect; % is set by controls: 0 for no effect and ±100 for the full control effect; nearly all actives have a fitted effect of over 60% in size
Target sequence (Q99714 whole entry, looked up, one chain of several): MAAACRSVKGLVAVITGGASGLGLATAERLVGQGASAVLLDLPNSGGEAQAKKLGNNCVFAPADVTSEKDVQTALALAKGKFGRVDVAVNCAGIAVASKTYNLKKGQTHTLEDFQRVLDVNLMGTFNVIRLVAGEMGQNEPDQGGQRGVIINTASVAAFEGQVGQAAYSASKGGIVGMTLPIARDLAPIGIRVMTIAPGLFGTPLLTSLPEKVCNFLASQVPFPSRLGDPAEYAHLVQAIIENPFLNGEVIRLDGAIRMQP
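Read-out: 360 nm excitation, 450 nm emission, kinetic over 4 min. Conditions: His-tagged human HADH2 20 nM, pH 9.0 Tris with Tween-20, 1 mM NAD+, 90 uM beta-hydroxybutyryl-CoA.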
A350 autofl: qHTS Assay for Spectroscopic Profiling in A350 Spectral Region | Compound autofluorescence, 340/450 nm, Alexa 350 dye-equivalents; active compounds read high | max dye-equivalent concentration, M | 11% of 59,000 active | AID 590, 2007; in the data active = max dye-equivalent concentration above about 10 nM; inconclusive = mostly about 1.1 nM to 9.6 nM
* hit, by the source's call; [ ] = another dose, or the depositor's remark. Rows were chosen to be rich in hits. Some 14% of all compounds tested hit in one or more screens of this group. Unless noted, calls come from the whole dose curve; as a rule, active = well fitted curve in the direction sought with a large enough effect; inconclusive = small, poorly fitted or top-dose-only effect, or another doubt; inactive = no such curve, though single readings can be large; an effect the other way counts as inactive or inconclusive.

For Cc1ccccc1OC(C)C(=O)NC1CCCC1 (stereo unspecified) the results were AID923 1.6%, HSD17B inh 3.5%, CRE-bla Fsk inconclusive, 4-MU autofl inactive, HADH2 inh 3.1% and A350 autofl inactive.
Cc1ccc(-c2nc(CS(=O)CC(=O)NC3CCC(C)CC3)c(C)o2)cc1 (stereo unspecified) was read as AID923 -1.2%, HSD17B inh -14.9%, CRE-bla Fsk 1.7% and HADH2 inh -1.6%.
Screening COc1cccc(C(=O)NC2(C(F)(F)F)N=C3SCCN3C2=O)c1 (stereo unspecified) returned AID923 -1.7%, HSD17B inh 8.9%, CRE-bla Fsk 0.9%, 4-MU autofl inconclusive, HADH2 inh 11.0% and A350 autofl 1.08e-08M*.
Cc1cc(OCC(=O)NCCCN2CCOCC2)cc(C)c1Cl was read as AID923 0.5%, HSD17B inh 4.2%, CRE-bla Fsk -11.6%, 4-MU autofl inactive, HADH2 inh 14.2% and A350 autofl inactive.
For CC(C)=C[C@H]1[C@@H](C(=O)Oc2ccccc2C(C)C)C1(C)C the results were AID923 -3.0%[11.5 µM], HSD17B inh 9.2%[11.4 µM], CRE-bla Fsk inconclusive, 4-MU autofl inactive, HADH2 inh 16.0%[11.4 µM] and A350 autofl inactive.
Screening CCCn1c(-c2ccc(F)cc2)nc2c(N3CCN(CCn4ccnc4)CC3)nc(C)nc21 returned AID923 -2.0%, HSD17B inh inconclusive, CRE-bla Fsk inconclusive and HADH2 inh 10.0%.
NC(=O)c1ccccc1NS(=O)(=O)Cc1ccc(Cl)cc1 was read as AID923 -1.7%, HSD17B inh 25.1µM*, CRE-bla Fsk -5.4%, 4-MU autofl 4.35e-08M*, HADH2 inh 20µM* and A350 autofl 4.99e-08M*.
Screening COc1ccc(NC(=O)c2oc3ccccc3c2NC(=O)c2ccc(OC)c(OC)c2)c(OC)c1 returned AID923 -0.2%, HSD17B inh 13.1%, CRE-bla Fsk inconclusive, 4-MU autofl 4.93e-08M*, HADH2 inh 10.7% and A350 autofl 5.24e-08M*.
`O=S1(=O)C=CC(N2CCOCC2)C1` (stereo unspecified) gave AID923 -0.4%, HSD17B inh -2.1%, CRE-bla Fsk -4.9% and HADH2 inh -1.7%.
For CCOC(=O)c1[nH]c2ccc(OC)cc2c1NC(C)=O the results were AID923 0.4%, HSD17B inh 25.1µM*, CRE-bla Fsk 11.6%, 4-MU autofl 5.93e-08M*, HADH2 inh inconclusive and A350 autofl 5.67e-08M*.
For CCCc1cc(COC)c(C#N)c(=O)[nH]1 the results were AID923 -1.5%[11.5 µM], HSD17B inh 3.98µM*, CRE-bla Fsk 10.5%[7.6 µM], 4-MU autofl 1.3e-08M*, HADH2 inh -19.6%[11.4 µM] and A350 autofl 1.3e-08M*.
`C=CCOC(=O)C1=C(C)Nc2nc3ccccc3n2C1c1ccncc1` (stereo unspecified) gave AID923 5.9%, HSD17B inh 31.6µM*, CRE-bla Fsk inconclusive, 4-MU autofl 1.5e-08M*, HADH2 inh -154.2% and A350 autofl 1.42e-08M*.
For COCCn1nnnc1C(c1cc2cc(OC)ccc2[nH]c1=O)N1CCC(Cc2ccccc2)CC1 (stereo unspecified) the results were AID923 0.9%, HSD17B inh 3.16µM*, CRE-bla Fsk -8.8%, 4-MU autofl 9.71e-08M*, HADH2 inh 13.5% and A350 autofl 1.4e-07M*.
Screening O=C(O)c1ccccc1C1c2ccccc2Oc2ccccc21 returned AID923 -2.7%[11.5 µM], HSD17B inh 2.9%[11.4 µM], CRE-bla Fsk 7.2%[7.6 µM], 4-MU autofl inconclusive, HADH2 inh 20.8%[11.4 µM] and A350 autofl inconclusive.
